Sampled rows, rich in hits. Any-hit rate of the full collection: about 19%.
Marburg entry inh: qHTS for inhibitors of binding or entry into cells for Marburg Virus | Marburg virus pseudotyped entry inhibition, cell reporter | Potency, µM (series often up to 37.8 µM), for inactives: top-dose activity change, negative = inhibition, hits mostly inhibitors | 300,000 compounds, 1.8% hits; calls by dose curve; tested in HEK293 cells; further: potency means the concentration at half of the fitted maximal effect; on the % scale 0 is the no-effect control and ±100 the full control effect
Pf growth 96h: Primary qHTS for delayed death inhibitors of the malarial parasite plastid, 96 hour incubation | P. falciparum luciferase reporter growth, 96 h | Potency, µM (titrated, usually from 28.7 µM), for the others: at the highest dose activity change, negative = inhibition, most hits filed as inhibitors | 320,000 compounds, 6.9% hits | AID 504834, 2011; further: potency means the concentration at half of the fitted maximal effect; on the % scale 0 is the no-effect control and ±100 the full control effect
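Readout is luminescence from an integrated firefly luciferase in P. falciparum. Red cells, 2% hematocrit and 0.05% parasitemia final, were cultured with compound through two parasite generations (96 hours) at 37 C, 5% CO2.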
CHX counter: Cycloheximide Counterscreen for Small Molecule Inhibitors of Shiga Toxin; cell reporter, cycloheximide protein synthesis inhibition counterscreen; 300,000 compounds, 12% hits; max response, %; in the data active means max response mostly above about 13%, no sharp cut-off; inactive means mostly below about 14%; further: read at 38.3 µM for the half of the compounds with a filed dose; 0% is about no effect
Lassa entry inh: qHTS for Inhibitors of binding or entry into cells for Lassa Virus | Lassa virus pseudotype entry inhibition, cell reporter | Potency, µM (top dose mostly 37.9 µM), for the others: at the top dose activity change, negative = inhibition, most hits filed as inhibitors | 300,000 compounds, 1.2% hits; calls by dose curve; tested in HEK293 cells; further: potency means the concentration at half of the fitted maximal effect; on the % scale 0 is the no-effect control and ±100 the full control effect; nearly all actives have a fitted effect of over 50% in size
Pf growth 48h: Primary qHTS for delayed death inhibitors of the malarial parasite plastid, 48 hour incubation; AID 504832, 2011; Potency, µM (series often up to 28.7 µM), inactives show at the top dose activity change, negative = inhibition, actives largely listed as inhibitors; 310,000 compounds, 5.9% hits; P. falciparum luciferase growth in erythrocytes, 48 h; further: potency means the concentration at half of the fitted maximal effect; on the % scale 0 is the no-effect control and ±100 the full control effect
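In quantitative HTS format, infected erythrocytes bearing luciferase-reporter parasites were treated for a single generation at 37 C. Luminescence after adding detection reagent served as the growth measure.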
Shiga inhibitor: A qHTS for Small Molecule Inhibitors of Shiga Toxin; 290,000 compounds, 9.2% hits; AID 2315, 2010; inhibition, % at 38.7 µM; Vero cells, Shiga toxin protein synthesis inhibition reporter; in the data active means inhibition mostly above about 28%, no sharp cut-off; inactive means mostly below about 43%; further: 0% is about no effect
Numbers without * were called inactive; i = inactive; ? = inconclusive; nt = not tested or not shown; [ ] = remark or other dose. Unless noted, the call rests on the fitted dose curve; in most records, active means well fitted inhibition curve with a large enough effect; inconclusive means small, poorly fitted or top-dose-only effect, or another doubt; inactive means no such curve, though single readings can be large or run the other way.

SMILES	Marburg entry inh	Pf growth 96h	CHX counter	Lassa entry inh	Pf growth 48h	Shiga inhibitor
CCOCCCNC(=O)C1CCN(Cc2ccc(OCc3ccccc3)c(OC)c2)CC1	nt	?	18*	nt	48%	95
CC1(C)CC(=O)C=C(Nc2ccccc2N)C1	-5%	134%	-3	0%	29%	-7
CCCNC(=O)OC[C@H]1O[C@H](CCO/N=C(\C)CCN2CCCCc3nc(C)c(C)cc32)C=C[C@@H]1Oc1ccc(OC)cc1	-26%[14.2 µM]	nt	nt	nt	nt	nt
COC(=O)[C@@]1(Cc2ccc(OC)cc2)[C@H]2c3cc(C(=O)N4CCCC4)n(CCc4c[nH]c5ccc(O)cc45)c3C[C@H]2CN1C(=O)c1ccccc1	-19%	2.1µM*	-4	-1%	1µM*	-8
COc1ccc(/C=C/C(=O)Oc2cc(C)[nH]c(=O)c2[N+](=O)[O-])cc1OC	7%[46.1 µM]	7%	59*	3%	-5%	164*
COc1cccc(/C=N/Nc2ncnc3scc(-c4ccccc4)c23)c1O	1.4µM*	2.3µM*	0	5.2µM*	2.9µM*	-2
COc1ccc(C2=NS(=O)(=O)N(C)C(C(=O)N3CCC(C)CC3)=C2)cc1	nt	?	1	nt	-10%	2
CC(Nc1cc(N2CCN(C(=O)C(C)(C)C)CC2)ccc1[N+](=O)[O-])c1ccccc1 (configuration not stated)	?	2.1µM*	-2	23µM*	8.3µM*	-10
COc1ccc(S(=O)(=O)N(CC(=O)NCCc2ccccc2)c2ccc(Cl)cc2)cc1	1%[46.1 µM]	nt	nt	1%[46.1 µM]	nt	nt
CCC(C)NC(=O)CCNS(=O)(=O)c1ccc(Br)cc1 (configuration not stated)	1%	7.4µM*	-2	4%	-9%	14
Cc1nn(C)c(C)c1/C=N/NC(=O)c1csc2ccccc12	7%	14%	18*	24%	51%	24
COc1ccc(-c2ccc(N(C)C)cc2)cc1[C@H]1[C@H]2C=CC[C@@H](C)[C@@H]2C(=O)N1Cc1ccccc1	nt	?	6	nt	?	-4
C/C=C(/C)C(=O)O[C@@H]1[C@H](OC(C)=O)c2c(ccc3ccc(=O)oc23)OC1(C)C	-20%	?	-1	-9%	?	8
O=C(NC1CCCC1)C(c1ccncc1)N(Cc1cccs1)C(=O)c1csnn1 (configuration not stated)	5%	nt	11	0%	?	-1
CCc1ccccc1NC1Nc2cc(C)nn2S1 (configuration not stated)	-1%[46.1 µM]	-1%	15	1%	1%	14
CCOC(=O)c1sc(NNC(=O)c2ccc(F)cc2)nc1C	?	?	22*	?	?	56*
COc1ccc(-c2cn3cccc(C)c3n2)cc1F	6%[46.1 µM]	?	57*	-3%	i	113*
C[C@H]1C[C@@H]2[C@H]3CCC4=CC(=O)C=C[C@@]4(C)[C@@]3(Cl)[C@@H](O)C[C@]2(C)[C@]1(OC(=O)c1ccco1)C(=O)CCl	nt	2µM*	nt	nt	4.5µM*	nt
Cc1ccccc1C(=O)Nc1nnc(-c2ccncc2)o1	0%	-27%	7	?	-8%	21
Cc1[nH]n(-c2ccccc2)c(=O)c1N=Nc1ccccc1	19%[46.1 µM]	33%	23*	11%	101%	48
O=C(COc1ccccc1Cc1ccccc1)Nc1cccc(S(=O)(=O)N2CCOCC2)c1	?	4.1µM*	nt	?	13µM*	nt
CC(C)COc1ccc(-c2nnn(CC(=O)N3CCCC3)n2)cc1	3%	33%	23*	-6%	?	58*
CCOC(=O)CC(=O)CSc1nnc2c(n1)[nH]c1ccccc12	?	162%	20*	-18%	19%	70
Nc1c(S(=O)(=O)c2cccc(Cl)c2)c2nc3ccccc3nc2n1/N=C/c1ccc(O)c(O)c1	nt	-16%	-2	nt	7.4µM*	-9
O=C(/C=C/c1cccs1)NC(=S)Nc1ccccc1	?	-13%	32*	3%	14%	123*
SMILES	Marburg entry inh	Pf growth 96h	CHX counter	Lassa entry inh	Pf growth 48h	Shiga inhibitor
O=C(CN(C1CCCCC1)S(=O)(=O)c1ccc(F)cc1)NC1CC1	-19%	27%	8	-2%	-10%	18
COC(=O)CNC(=O)/C=C/c1ccc(OC)cc1	1%	140%	27*	8%	4%	57*
O=C(Nc1ccc(NC(=O)c2ccccc2Cl)nc1)c1ccncc1	nt	4%	8	nt	6%	15
CC(CCc1ccccc1)NC(=O)c1ccc(Br)cc1 (configuration not stated)	?	?	12	14%	61%	23
CC(C)=CCN1CCN(Cc2ccc3nsnc3c2)CC1CCO (configuration not stated)	-1%	?	-2	5%	-1%	-4
CCOc1ccc(N=Nc2c(C)noc2C)cc1	28%[46.1 µM]	?	28*	4%[46.1 µM]	29%	41
COc1ccccc1NC(=O)c1ccc(NC(=O)C2CC2)cc1	1%	nt	nt	?	nt	nt
Oc1c(C=Nc2cccc3cccnc23)sc2ccccc12	nt	nt	31	nt	?	82
Cn1nnnc1Sc1ncnc2scc(-c3cccc(S(C)(=O)=O)c3)c12	nt	?	nt	nt	10µM*	nt
COc1ccc(/C=N/c2c(-c3ccc(OC)cc3)nc3n2CCS3)cc1	-5%	?	15*	3%	15%	31
CCCCOc1ncnc2c1[nH]c1ccc(C)cc12	?	337%	43*	?	203%	106*
COC(=O)C[N+](C)(C)CC#Cc1ccccc1	2%	?	-4	5.2µM*	-5%	0
COc1ccc(N=C2NC(=O)C(CC(=O)NCCc3ccc(OC)c(OC)c3)S2)cc1 (configuration not stated)	15%[46.1 µM]	-37%[5.75 µM]	-1	?	?	5
Cc1cccc(CNC(=O)c2ccc(NC(=O)C3=CSCCO3)cc2)c1	nt	?	40*	nt	24%	38
CC(=O)Oc1ccc(C(=O)Nc2cc(NC(=O)c3ccc(OC(C)=O)cc3)cc(C(=O)NC(C)(C)C)c2)cc1	-11%	2.6µM*	-4	-9%	?	-1
O=C(Nc1ccc(C(=O)O)cc1)Nc1ccc(F)cc1F	-1%[46.1 µM]	4%	-3	3%[46.1 µM]	34%	-4
O=C(COC(=O)C1CCCO1)Nc1cccc(C(F)(F)F)c1 (configuration not stated)	6%[46.1 µM]	7.4µM*	-2	?	2%	-15
Cc1ccc(/C=C/C(=O)Nc2ccc(S(N)(=O)=O)cc2)o1	3%	-6%	6	6%	6%	-8
COc1ccc(C(=O)Nc2ccc3c(c2)OCCO3)cc1S(=O)(=O)N1CCOCC1	nt	10µM*	nt	nt	?	nt
CC(C)CC1(C)NC(=O)N(CC(=O)NC(=O)Nc2ccc3c(c2)OCCO3)C1=O (configuration not stated)	0%	?	58*	4%	-25%	48*
CC(C)Nc1nc(NNc2nc(Cl)nc(NC(C)(C)C)n2)nc(NC(C)C)n1	nt	13µM*	-1	nt	?	-7

Bioassay records deposited in PubChem by National Center for Advancing Translational Sciences (NCATS).
